Measured values taken from PubChem BioAssay (NCATS).
Records with an inconclusive call do not appear. The source made the active and inactive calls. The call rests on the fitted dose curve; in most records, active means well fitted curve in the direction sought with a large enough effect; inconclusive means small, poorly fitted or top-dose-only effect, or another doubt; inactive means no such curve, though single readings can be large; an effect the other way counts as inactive or inconclusive.

How the values were obtained:
[1] = target: Rap guanine nucleotide exchange factor 3 (Homo sapiens) (UniProt O95398); assay: Confirmatory qHTS for antagonist of cAMP-regulated guanine nucleotide exchange factor 3 (EPAC1) (AID 1645880); conditions: EPAC1 Rap1B-BODIPY-GDP exchange, fluorescence; series mostly up to 115 µM; further: nearly all actives have a fitted effect of over 55% in size; further: potency means the concentration at half of the fitted maximal effect
Summary of the method: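 Released BODIPY-GDP fluoresces less than Rap1-bound BODIPY-GDP; the signal is followed at 480/540 nm at 5-min intervals over 30 min, after 5 min at room temperature. Reactions contain 100 nM EPAC1, 250 nM RAP1B-BODIPY-GDP and 50 uM GDP; results are normalized to ATA and DMSO.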

[2] = target: Rap guanine nucleotide exchange factor 3 (Homo sapiens) (UniProt O95398); assay: Confirmatory qHTS for agonist of cAMP-regulated guanine nucleotide exchange factor 3 (EPAC1) (AID 1645881); conditions: EPAC1 Rap1B BODIPY-GDP exchange fluorescence; series mostly up to 154 µM; further: nearly all actives have a fitted effect of over 75% in size; further: potency means the concentration at half of the fitted maximal effect;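 on activation: EPAC1 catalysed release of BODIPY-GDP from Rap1B seen as fluorescence loss; 100% = effect of cAMP agonist control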
[3] = target: Rap guanine nucleotide exchange factor 4 (Homo sapiens) (UniProt Q8WZA2); assay: Confirmatory qHTS for agonist of cAMP-regulated guanine nucleotide exchange factor 4 (EPAC2) (AID 1645884); conditions: EPAC2 GEF activity, Rap1B-BODIPY-GDP fluorescence; series mostly up to 154 µM;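 further: nucleotide exchange releases bodipy-GDP from Rap1 and this lowers its fluorescence; nearly all actives have a fitted effect of over 65% in size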; further: potency means the concentration at half of the fitted maximal effect; on activation: on the % scale 0 is the no-effect control and ±100 the full control effect
[4] = target: Rap guanine nucleotide exchange factor 4 (Homo sapiens) (UniProt Q8WZA2); assay: Confirmatory qHTS for antagonist of cAMP-regulated guanine nucleotide exchange factor 4 (EPAC2) (AID 1645885); conditions: EPAC2 Rap1B-BODIPY-GDP exchange fluorescence, biochemical; series mostly up to 12.7 µM; further: nearly all actives have a fitted effect of over 25% in size; further: potency means the concentration at half of the fitted maximal effect; on activity change, negative = inhibition: on the % scale 0 is the no-effect control and ±100 the full control effect
[5] = target: Rap guanine nucleotide exchange factor 3 (Homo sapiens) (UniProt O95398); assay: Counterscreen qHTS for antagonist of cAMP-regulated guanine nucleotide exchange factor 3 (EPAC1) (AID 1645888); conditions: Rap1B-BODIPY-GDP nucleotide exchange, fluorescence; series mostly up to 154 µM; further: % of control where 0% means no effect
Summary of the method: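 Rap1B-BODIPY-GDP 250 nM + GDP 50 uM; cpds 7-pt, final 9.74 nM–152 uM (activator mode) or from 7.32 nM upwards (inhibitor mode); RT; FI 480/540 nm at 5 and 30 min, then ± cAMP, reread.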

Chain of Rap guanine nucleotide exchange factor 3 (Homo sapiens) (O95398 whole entry, looked up): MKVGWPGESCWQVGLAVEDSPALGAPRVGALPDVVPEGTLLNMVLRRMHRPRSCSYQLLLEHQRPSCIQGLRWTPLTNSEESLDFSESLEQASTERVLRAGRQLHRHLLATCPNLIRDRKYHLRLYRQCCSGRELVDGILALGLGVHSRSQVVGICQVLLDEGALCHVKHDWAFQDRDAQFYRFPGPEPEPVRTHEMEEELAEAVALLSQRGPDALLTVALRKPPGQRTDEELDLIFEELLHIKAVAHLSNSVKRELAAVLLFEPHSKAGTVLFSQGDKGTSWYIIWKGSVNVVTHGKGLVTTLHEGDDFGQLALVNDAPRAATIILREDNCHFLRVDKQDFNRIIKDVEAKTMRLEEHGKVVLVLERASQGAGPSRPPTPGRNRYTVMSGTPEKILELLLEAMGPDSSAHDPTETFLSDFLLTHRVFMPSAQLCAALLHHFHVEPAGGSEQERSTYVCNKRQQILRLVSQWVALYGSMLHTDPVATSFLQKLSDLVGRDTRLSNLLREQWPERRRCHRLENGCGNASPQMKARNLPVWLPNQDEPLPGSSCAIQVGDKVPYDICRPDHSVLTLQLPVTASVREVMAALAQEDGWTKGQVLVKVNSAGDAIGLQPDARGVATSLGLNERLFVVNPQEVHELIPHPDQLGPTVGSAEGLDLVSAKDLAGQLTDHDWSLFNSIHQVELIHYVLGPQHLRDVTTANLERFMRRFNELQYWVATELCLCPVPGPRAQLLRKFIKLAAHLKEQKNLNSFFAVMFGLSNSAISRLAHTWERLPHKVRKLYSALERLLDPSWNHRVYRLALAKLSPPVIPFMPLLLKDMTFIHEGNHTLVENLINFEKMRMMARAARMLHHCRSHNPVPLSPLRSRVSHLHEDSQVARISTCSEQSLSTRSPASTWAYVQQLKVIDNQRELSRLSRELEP
Chain of Rap guanine nucleotide exchange factor 4 (Homo sapiens) (Q8WZA2 whole entry, looked up): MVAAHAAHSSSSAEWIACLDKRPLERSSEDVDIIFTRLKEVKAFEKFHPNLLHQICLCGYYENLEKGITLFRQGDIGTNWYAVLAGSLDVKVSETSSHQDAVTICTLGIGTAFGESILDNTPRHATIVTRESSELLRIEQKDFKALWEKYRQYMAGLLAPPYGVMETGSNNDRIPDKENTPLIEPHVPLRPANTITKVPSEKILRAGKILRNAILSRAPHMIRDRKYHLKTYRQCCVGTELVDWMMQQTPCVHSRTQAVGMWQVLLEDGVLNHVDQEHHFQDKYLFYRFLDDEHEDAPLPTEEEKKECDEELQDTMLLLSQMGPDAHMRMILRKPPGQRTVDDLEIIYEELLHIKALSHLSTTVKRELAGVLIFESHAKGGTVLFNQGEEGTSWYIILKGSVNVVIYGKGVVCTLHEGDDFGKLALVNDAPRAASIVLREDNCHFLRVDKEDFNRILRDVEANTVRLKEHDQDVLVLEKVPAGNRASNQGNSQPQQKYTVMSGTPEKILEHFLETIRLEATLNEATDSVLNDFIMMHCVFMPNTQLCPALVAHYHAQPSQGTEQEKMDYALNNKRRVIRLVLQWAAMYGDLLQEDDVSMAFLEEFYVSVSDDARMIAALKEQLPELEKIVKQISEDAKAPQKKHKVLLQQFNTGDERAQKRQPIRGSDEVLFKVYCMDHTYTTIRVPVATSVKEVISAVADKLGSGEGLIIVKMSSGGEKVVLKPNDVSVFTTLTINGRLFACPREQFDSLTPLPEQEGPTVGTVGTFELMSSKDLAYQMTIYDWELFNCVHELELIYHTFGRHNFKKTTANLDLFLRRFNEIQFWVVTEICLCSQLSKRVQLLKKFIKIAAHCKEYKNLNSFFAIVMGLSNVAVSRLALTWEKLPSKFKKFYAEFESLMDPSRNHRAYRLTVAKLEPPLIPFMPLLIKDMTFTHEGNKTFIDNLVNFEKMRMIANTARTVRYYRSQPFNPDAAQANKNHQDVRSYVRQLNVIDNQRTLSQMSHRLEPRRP

O=C(/C=C/c1ccco1)Nc1ccc(Cl)c(-c2nc3cc(Cl)ccc3o2)c1
inactive: Potency [2] | Potency [3] | Potency [4] | Potency [5]
active: Potency [1] 75.7 µM

CCn1c(CSc2nc3ccccc3s2)nnc1SCC(=O)c1ccc(O)c(O)c1
inactive: Potency [1] | Potency [2] | Potency [3] | Potency [4] | Potency [5]

COc1cc(OC)c(NC(=O)N2CCC(CN3CCOCC3)CC2)cc1Cl
inactive: Potency [1] | Potency [2] | Potency [3] | Potency [4] | Potency [5]

COC(=O)c1ccccc1NC(=O)CN1C(=O)COc2ccccc21
inactive: Potency [1] | Potency [2] | Potency [3] | outcome [4] inactive [at 12.7 µM] | Potency [5]

O=c1nc2s/c(=C\c3ccc(-c4ccccc4[N+](=O)[O-])o3)c(=O)n2nc1-c1ccccc1
inactive: Potency [2] | Potency [3] | Potency [4] | Potency [5]
active: Potency [1] 12 µM

Cc1cc(Cl)ccc1-n1c(CCC(=O)O)ccc1-c1cccs1
inactive: Potency [1] | Potency [2] | Potency [3] | Potency [4] | Potency [5]

CC(C)OC1(c2ccccc2)OC(=O)c2ccccc21 (stereo not given)
inactive: Potency [1] | Potency [2] | Potency [3] | Potency [4] | Potency [5]

CCCn1c(CN2CCN(C(=O)c3ccco3)CC2)nc2c1c(=O)n(C)c(=O)n2C
active: Potency [4] 10.7 µM
inactive: Potency [1] | Potency [2] | Potency [3] | Potency [5]

O=c1[nH]c(Nc2ccccc2)cc2ccccc12
inactive: Potency [2] | Potency [3] | Potency [4] | Potency [5]
active: Potency [1] 37.9 µM

Cc1ccc(S(=O)(=O)N2[C@@H](c3ccc(Br)cc3)C(C(=O)O)=CC[C@H]2c2ccc(Cl)c(Cl)c2)cc1
active: Potency [1] 67.5 µM | Potency [4] 33.8 µM
inactive: Potency [2] | Potency [3] | Potency [5]

O=C(NCC(c1ccco1)N1CCN(c2ccccc2F)CC1)c1cccs1 (stereo not given)
inactive: Potency [1] | Potency [2] | activation [3] 5.11% [at 17.1 µM, percent relative to cAMP agonist control] | Potency [4] | activity change, negative = inhibition [5] 6.53% [at 30.8 µM]

COc1ccc2cc(-c3cn4c(n3)sc3cc(F)ccc34)c(=O)oc2c1
inactive: Potency [1] | Potency [2] | Potency [3] | Potency [4] | Potency [5]

C=CCSc1nc2ccccc2c(=O)n1C1CCOC(C)(C)C1 (stereo not given)
inactive: Potency [1] | Potency [2] | Potency [3] | Potency [4] | Potency [5]

CCOc1ccc(C2=CC(c3cccc(Br)c3)n3c(nc4ccccc43)N2)cc1Cl (stereo not given)
inactive: Potency [1] | Potency [2] | Potency [3] | Potency [4] | Potency [5]

CCOc1cc(/C=C2\SC(=S)N(NS(=O)(=O)c3ccccc3)C2=O)ccc1O
inactive: Potency [2] | Potency [3] | Potency [5]
active: Potency [1] 33.8 µM | Potency [4] 42.6 µM

Cc1ccc(CNC(=O)COc2ccccc2-c2ccccc2)cc1
inactive: Potency [1] | Potency [2] | activation [3] 2.73% [at 17.1 µM, percent relative to cAMP agonist control] | Potency [4] | activity change, negative = inhibition [5] 0.587% [at 30.8 µM]

Cc1ncc(CO)c(/C=N/NC(=O)c2cc(Br)ccc2O)c1O
inactive: Potency [1] | Potency [2] | activation [3] 0% [at 17.1 µM, percent relative to cAMP agonist control] | Potency [4] | activity change, negative = inhibition [5] -9.07% [at 30.8 µM]

O=c1cc(O)c2sc3nc(-c4cccnc4)cc(C(F)(F)F)c3c2[nH]1
inactive: Potency [1] | Potency [2] | Potency [3] | Potency [4] | Potency [5]

CCN(CC)c1ccc(Nc2nc(-c3cccnc3)cs2)cc1
inactive: Potency [1] | Potency [2] | Potency [3] | Potency [4] | Potency [5]

COC(=O)c1ccc(NC(=O)CCOc2ccccc2)cc1
inactive: Potency [1] | Potency [2] | Potency [3] | Potency [4] | Potency [5]

COc1cc2c(cc1OC)-c1cc(NCc3ccccn3)nc(=O)n1CC2
active: Potency [1] 37.9 µM
inactive: Potency [2] | Potency [3] | Potency [4] | Potency [5]

CCN(CC(=O)Nc1ccc(NC(C)=O)cc1)CC(=O)Nc1ccc(F)c(Cl)c1
inactive: Potency [1] | Potency [2] | activation [3] 5.14% [at 17.1 µM, percent relative to cAMP agonist control] | Potency [4] | activity change, negative = inhibition [5] 3.51% [at 30.8 µM]

Cc1cc(O)c(C(=O)/C=C/c2cccc([N+](=O)[O-])c2)c(=O)o1
inactive: Potency [2] | Potency [3] | Potency [4] | Potency [5]
active: Potency [1] 33.8 µM

Nn1cnnc1N/N=C/c1ccc(Cl)c([N+](=O)[O-])c1
inactive: Potency [1] | Potency [2] | Potency [3] | Potency [4] | Potency [5]

COc1ccc(OC)c(N=Cc2c(O)c3ccccc3oc2=O)c1
active: Potency [2] 112 µM | Potency [3] 89.1 µM
inactive: Potency [1] | Potency [4] | Potency [5]

Cc1ccc(C2=N/C(=C\c3c(C)nn(-c4ccccc4)c3N3CCCC3)C(=O)O2)cc1
inactive: Potency [1] | Potency [2] | Potency [3] | Potency [5]
active: Potency [4] 15.1 µM

COc1cccc(CNC(=O)CCC(=O)N2CC(C)Sc3ccccc32)c1 (stereo not given)
inactive: Potency [1] | Potency [2] | Potency [3] | Potency [4] | Potency [5]

CCCCCC(=O)Nc1ccc(C2C(=O)c3ccccc3C2=O)cc1
inactive: Potency [1] | Potency [2] | Potency [3] | Potency [4] | Potency [5]

CN(c1ccccc1)S(=O)(=O)c1cccc(Cl)c1Cl
inactive: Potency [1] | Potency [2] | Potency [3] | Potency [4] | Potency [5]

O=C1OC(c2ccc3ccccc3c2O)(c2ccc3ccccc3c2O)c2ccccc21
inactive: Potency [2] | Potency [3] | Potency [4] | Potency [5]
active: Potency [1] 75.7 µM

Cc1ccccc1OCCn1cnc2c(N)ncnc21
inactive: Potency [1] | Potency [2] | Potency [3] | Potency [4] | Potency [5]

CCn1c(=O)c2sccc2n2c(CCCC(=O)N3CCN(c4cc(C)ccc4C)CC3)nnc12
inactive: Potency [1] | Potency [2] | Potency [3] | Potency [4] | Potency [5]

O=C1NC(=Nc2ccccc2)S/C1=C\C=C\c1ccco1
active: Potency [1] 16.9 µM
inactive: Potency [2] | Potency [3] | Potency [4] | Potency [5]

O=C(/C=C/c1ccco1)NC(=S)Nc1cccc([N+](=O)[O-])c1
active: Potency [1] 20 µM
inactive: Potency [2] | activation [3] 7.76% [at 17.1 µM, percent relative to cAMP agonist control] | Potency [4] | activity change, negative = inhibition [5] -9.95% [at 30.8 µM]

COc1ccc(C=C2SC(=O)NC2=O)cc1OC
inactive: Potency [1] | Potency [2] | activation [3] 12% [at 17.1 µM, percent relative to cAMP agonist control] | Potency [4] | activity change, negative = inhibition [5] 12.5% [at 30.8 µM]

COc1ccc([N+](=O)[O-])cc1NC(=S)Nc1ccccc1
inactive: Potency [1] | Potency [2] | Potency [3] | Potency [4] | Potency [5]

COC(=O)c1cc2sc(C)cc2n1Cc1ccccc1
inactive: Potency [1] | Potency [2] | Potency [3] | Potency [4] | Potency [5]

CN1OC[C@@H]2CN(S(=O)(=O)c3cc(Cl)cc(Cl)c3)[C@H](c3ccc(-c4ccc(C#N)cc4)cc3)C[C@@H]21
inactive: Potency [1] | Potency [2] | Potency [3] | Potency [4] | Potency [5]

CC1(C)Cc2c(C#N)c(N3CCN(C(=O)c4ccccc4Cl)CC3)nc(-c3ccco3)c2CS1
active: Potency [1] 26.9 µM
inactive: Potency [2] | Potency [3] | Potency [4] | Potency [5]

COc1ccc(C2NC(=O)N(C)C3=C2C(=O)N(c2cccc(Cl)c2)C3)cc1 (stereo not given)
inactive: Potency [1] | Potency [2] | Potency [3] | Potency [4] | Potency [5]

CC(=O)c1sc(NC(=O)c2c(F)cccc2F)nc1C
inactive: Potency [1] | Potency [2] | Potency [3] | Potency [4] | Potency [5]

COc1ccc(-n2ccn(Cc3ccccc3Cl)c(=O)c2=O)cc1OC
inactive: Potency [1] | Potency [2] | Potency [3] | Potency [4] | Potency [5]

Cc1ccc(C(=O)OCC(=O)Nc2sccc2C(N)=O)cc1NC(=O)c1ccco1
inactive: Potency [2] | Potency [3] | Potency [4] | Potency [5]
active: Potency [1] 26.9 µM

O=C(Cc1c(Cl)cccc1Cl)Nc1ccncc1
inactive: Potency [1] | Potency [2] | activation [3] 13.7% [at 17.1 µM, percent relative to cAMP agonist control] | Potency [4] | activity change, negative = inhibition [5] 2.85% [at 30.8 µM]

Cc1cccc(C(=O)Nc2ccc3c(c2)ncn3C)c1
inactive: Potency [1] | Potency [2] | Potency [3] | Potency [4] | Potency [5]

CC1(C(=O)NS(=O)(=O)c2cccc(Cl)c2)CCN1C(=O)C1(c2ccc(Cl)cc2)CC1 (stereo not given)
active: Potency [1] 31.6 µM
inactive: Potency [2] | activation [3] 2.34% [at 17.1 µM, percent relative to cAMP agonist control] | Potency [4] | activity change, negative = inhibition [5] -16.3% [at 30.8 µM]

COC(=O)c1cc2oc(C)cc2n1Cc1ccccc1Cl
inactive: Potency [1] | Potency [2] | Potency [3] | Potency [4] | Potency [5]

O=[N+]([O-])c1cc2ccccc2c(O)c1O
inactive: Potency [2] | activation [3] 8.01% [at 17.1 µM, percent relative to cAMP agonist control] | Potency [4] | activity change, negative = inhibition [5] 9.83% [at 30.8 µM]
active: Potency [1] 31.6 µM

COc1ccc(C2=Cc3ccccc3C(CC(=O)C3CC3)N2c2ccc(C#CCCO)cc2)cc1 (stereo not given)
inactive: Potency [1] | Potency [2] | activation [3] 14.6% [at 17.1 µM, percent relative to cAMP agonist control] | Potency [4] | activity change, negative = inhibition [5] -1.57% [at 30.8 µM]
